# Measurements taken from PubChem BioAssay (NCI).
# About 79,000 compounds went through this panel and 15% of them were active in at least one assay; those are over-represented in the sample as a whole. The source made the active and inactive calls. Rule as the data show it: active = growth inhibition above about 70%; inactive = the rest.
# Assay: NCI Yeast Anticancer Drug Screen. Data for the wt2 strain (AID 169);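 also: 0% = growth of vehicle-treated yeast cultures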
# Conditions: S. cerevisiae wt2 strain growth inhibition; at 33.0 µM; active compounds read high
# Summary of the method: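 Inhibition of yeast growth was determined after compound treatment, normalised to controls receiving only vehicle.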
row,Structure (SMILES),growth inhibition
1,O=CC=C(c1ccccc1)c1ccccc1,22% (inactive)
2,FC(F)(F)c1nc2nc(Cl)c(Cl)nc2n1CCCN1CCOCC1,20% (inactive)
3,BrCC[P+](c1ccccc1)(c1ccccc1)c1ccccc1,88% (active)
4,N#CSc1ccc(S(N)(=O)=O)cc1,-25% (inactive)
5,O=[N+]([O-])c1ccc2nc3ccccc3cc2c1,33% (inactive)
6,O=C(NC(Nc1ccc(F)c(Cl)c1)(C(F)(F)F)C(F)(F)F)C(C(F)(F)F)C(F)(F)F,99% (active)
7,O=C(/C=C\c1ccc(Cl)cc1Cl)c1cccs1,4% (inactive)
8,O=C(NCCCCNCCCNC(=O)c1cc(-c2ccccc2)nc2ccccc12)c1cc(-c2ccccc2)nc2ccccc12,20% (inactive)
9,NC(=NCc1ccccc1)N/N=C\c1ccnc2ccccc12,-1% (inactive)
10,CCCCN(CCCC)CCSc1ccc(Cl)cc1,45% (inactive)
11,COc1cc(C2C3=C(COC3=O)Oc3cc4c(cc32)OCO4)ccc1O (stereo not drawn),-1% (inactive)
12,C#CCCCc1ccccc1,-31% (inactive)
13,CCc1ccc(NS(=O)(=O)c2ccccc2)c([N+](=O)[O-])c1,27% (inactive)
14,COc1ccc(C2c3cc4c(cc3OC(C)(O)C2C)OCO4)c(OC)c1 (stereo not drawn),1% (inactive)
15,COC(=O)c1ccc(CCC2=CC(=O)C(Br)=CC2=O)cc1,88% (active)
16,NNC(=O)CCc1ccc2ccc3ccccc3c2c1,6% (inactive)
17,Cn1c2ccccc2c(=O)c2cc(NC(=O)CCCCC(=O)Nc3ccc4c(c3)c(=O)c3ccccc3n4C)ccc21,10% (inactive)
18,CC(CC(C)(C)[N+](C)(C)C)[N+](C)(C)C (stereo not drawn),-1% (inactive)
19,CC1CCN(CCC(=O)c2ccc(Cl)cc2)CC1,5% (inactive)
20,CCCCCCCCCCCCCCC(C(=O)[O-])[n+]1ccccc1 (stereo not drawn),7% (inactive)

row,Structure (SMILES),growth inhibition
1,CNC1C(OC2C(OC3C(O)C(O)C(N=C(N)N)C(O)C3N=C(N)N)OC(C)C2(O)CO)OC(CO)C(O)C1O (stereo not drawn),34% (inactive)
2,O=C(O)c1ccccc1-c1ccccc1C(=O)Nc1ccc2c(c1)Cc1ccccc1-2,59% (inactive)
3,O=[N+]([O-])c1cccc2nc3ccccc3c(NCCCN3CCOCC3)c12,96% (active)
4,C=CC(C)(O)CCC1C(=C)C(O)CC2C(C)(C)CCCC12C (stereo not drawn),28% (inactive)
5,CN1c2ccc(Cl)cc2C(=O)NC1c1ccc([N+](=O)[O-])s1 (stereo not drawn),97% (active)
6,[O-][n+]1c2ccc(O)cc2nc2ccc(Br)cc21,60% (inactive)
7,O=C1c2ccccc2-c2nc3ccccc3nc21,28% (inactive)
8,CCCCN1C(=O)N(c2ccc(OCC)cc2)C2N(CCCC)C1C(C)(C)C2(C)C (stereo not drawn),26% (inactive)
9,CO[C@H]1C[C@](C)(O)Cc2cc3c(c(O)c21)C(=O)c1c(O)cc2c(c1C3=O)O[C@@H]1O[C@@]2(C)[C@H](O)[C@@H](N(C)C)[C@@H]1O,-19% (inactive)
10,COc1cc2c(cc1[N+](=O)[O-])C(=O)C(Br)(Br)CCC2,99% (active)
11,O=C1OC(CCl)CN1/N=C/c1ccc([N+](=O)[O-])o1 (stereo not drawn),54% (inactive)
12,CN(C)CCOc1ccc2c(c1)C/C(=C/c1ncc([N+](=O)[O-])n1C)C2=O,-22% (inactive)
13,CCCCCCCCCCCCCCCCCCN(C)CC(COP(=O)([O-])OCC[N+](C)(C)C)OC (stereo not drawn),60% (inactive)
14,CC(C)c1ccccc1NC(=O)/C(Cl)=C(\Cl)C(=O)O,4% (inactive)
15,O=[N+]([O-])C(=C(Sc1ccccc1)Sc1ccccc1)C(Cl)=C(Cl)Cl,59% (inactive)
16,C(=C\c1ccccc1)/COc1ccccc1C(N1CCOCC1)n1nc2ccccc2n1 (stereo not drawn),95% (active)
17,O=C1C(Nc2ccccc2)=C(Oc2ccccc2)C(=O)c2ccccc21,35% (inactive)
18,CCN(CC)CCN1C(=O)c2cccc3cc(OC)cc(c23)C1=O,-35% (inactive)
19,CN(C)Cc1cc(N=Nc2ccc(Cl)cc2)cc(CN(C)C)c1O,15% (inactive)

# Same assay, conditions: S. cerevisiae wt2 strain growth inhibition; at 100.0 µM; active compounds read high
row,Structure (SMILES),growth inhibition
1,O=CC=C(c1ccccc1)c1ccccc1,97% (active)
2,FC(F)(F)c1nc2nc(Cl)c(Cl)nc2n1CCCN1CCOCC1,26% (inactive)
3,BrCC[P+](c1ccccc1)(c1ccccc1)c1ccccc1,95% (active)
4,N#CSc1ccc(S(N)(=O)=O)cc1,50% (inactive)
5,O=[N+]([O-])c1ccc2nc3ccccc3cc2c1,89% (active)
6,O=C(NC(Nc1ccc(F)c(Cl)c1)(C(F)(F)F)C(F)(F)F)C(C(F)(F)F)C(F)(F)F,99% (active)
7,O=C(/C=C\c1ccc(Cl)cc1Cl)c1cccs1,7% (inactive)
8,O=C(NCCCCNCCCNC(=O)c1cc(-c2ccccc2)nc2ccccc12)c1cc(-c2ccccc2)nc2ccccc12,93% (active)
9,NC(=NCc1ccccc1)N/N=C\c1ccnc2ccccc12,38% (inactive)
10,CCCCN(CCCC)CCSc1ccc(Cl)cc1,97% (active)
11,COc1cc(C2C3=C(COC3=O)Oc3cc4c(cc32)OCO4)ccc1O (stereo not drawn),42% (inactive)
12,C#CCCCc1ccccc1,14% (inactive)
13,CCc1ccc(NS(=O)(=O)c2ccccc2)c([N+](=O)[O-])c1,78% (active)
14,COc1ccc(C2c3cc4c(cc3OC(C)(O)C2C)OCO4)c(OC)c1 (stereo not drawn),97% (active)
15,COC(=O)c1ccc(CCC2=CC(=O)C(Br)=CC2=O)cc1,98% (active)
16,NNC(=O)CCc1ccc2ccc3ccccc3c2c1,32% (inactive)
17,Cn1c2ccccc2c(=O)c2cc(NC(=O)CCCCC(=O)Nc3ccc4c(c3)c(=O)c3ccccc3n4C)ccc21,40% (inactive)
18,CC(CC(C)(C)[N+](C)(C)C)[N+](C)(C)C (stereo not drawn),-1% (inactive)
19,CC1CCN(CCC(=O)c2ccc(Cl)cc2)CC1,21% (inactive)
20,CCCCCCCCCCCCCCC(C(=O)[O-])[n+]1ccccc1 (stereo not drawn),83% (active)

row,Structure (SMILES),growth inhibition
1,CNC1C(OC2C(OC3C(O)C(O)C(N=C(N)N)C(O)C3N=C(N)N)OC(C)C2(O)CO)OC(CO)C(O)C1O (stereo not drawn),-6% (inactive)
2,O=C(O)c1ccccc1-c1ccccc1C(=O)Nc1ccc2c(c1)Cc1ccccc1-2,96% (active)
3,O=[N+]([O-])c1cccc2nc3ccccc3c(NCCCN3CCOCC3)c12,98% (active)
4,C=CC(C)(O)CCC1C(=C)C(O)CC2C(C)(C)CCCC12C (stereo not drawn),69% (inactive)
5,CN1c2ccc(Cl)cc2C(=O)NC1c1ccc([N+](=O)[O-])s1 (stereo not drawn),97% (active)
6,[O-][n+]1c2ccc(O)cc2nc2ccc(Br)cc21,80% (active)
7,O=C1c2ccccc2-c2nc3ccccc3nc21,61% (inactive)
8,CCCCN1C(=O)N(c2ccc(OCC)cc2)C2N(CCCC)C1C(C)(C)C2(C)C (stereo not drawn),91% (active)
9,CO[C@H]1C[C@](C)(O)Cc2cc3c(c(O)c21)C(=O)c1c(O)cc2c(c1C3=O)O[C@@H]1O[C@@]2(C)[C@H](O)[C@@H](N(C)C)[C@@H]1O,-12% (inactive)
10,COc1cc2c(cc1[N+](=O)[O-])C(=O)C(Br)(Br)CCC2,95% (active)
11,O=C1OC(CCl)CN1/N=C/c1ccc([N+](=O)[O-])o1 (stereo not drawn),90% (active)
12,CN(C)CCOc1ccc2c(c1)C/C(=C/c1ncc([N+](=O)[O-])n1C)C2=O,25% (inactive)
13,CCCCCCCCCCCCCCCCCCN(C)CC(COP(=O)([O-])OCC[N+](C)(C)C)OC (stereo not drawn),98% (active)
14,CC(C)c1ccccc1NC(=O)/C(Cl)=C(\Cl)C(=O)O,88% (active)
15,O=[N+]([O-])C(=C(Sc1ccccc1)Sc1ccccc1)C(Cl)=C(Cl)Cl,73% (active)
16,C(=C\c1ccccc1)/COc1ccccc1C(N1CCOCC1)n1nc2ccccc2n1 (stereo not drawn),99% (active)
17,O=C1C(Nc2ccccc2)=C(Oc2ccccc2)C(=O)c2ccccc21,29% (inactive)
18,CCN(CC)CCN1C(=O)c2cccc3cc(OC)cc(c23)C1=O,13% (inactive)
19,CN(C)Cc1cc(N=Nc2ccc(Cl)cc2)cc(CN(C)C)c1O,80% (active)
